Only some compounds are listed: those with a hit (about 3.1% of all), similar ones and a draw of the others.
CASP6 VEID inh: human caspase-6 inhibitors, primary screen, biochemical, VEID-R110 fluorescence, single point, set 2; inhibition, % at 12.5 µM; AID 686996, 2013; purified caspase-6, Z-VEID-R110 cleavage fluorescence; P55212; hit rate 0.53% among 350,000;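 active = mean inhibition across replicates at least about 35%, with every replicate also reaching that limit, limit read from the data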;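 note: 0% = median of neutral control wells and 100% = no fluorescence left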
ERAP1 HTS inh: human ERAP1 aminopeptidase inhibitors, primary screen, biochemical, single point, plate reader; hit rate 0.15% among 340,000; recombinant ERAP1, Leu-AMC fluorescence, 60 min; Endoplasmic reticulum aminopeptidase 1 (Homo sapiens), Q9NZ08; inhibition, % at 10.7 µM; AID 652197, 2013;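 active = mean replicate inhibition of at least 30%, or all replicates individually reaching that 30% level; inactive = mean below 30% and not every replicate reaching it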;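 note: 0% = neutral control wells and 100% = L-leucinethiol positive control wells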
FGF22 binding: binders of human FGF22 protein, primary screen, FGF22 synaptogenesis inhibitor project, biophysical, thermal shift, single point; Fibroblast growth factor 22 (Homo sapiens), Q9HCT0; recombinant FGF22 thermal shift, SYPRO orange fluorescence; percent of sucrose octasulfate shift, DMSO zero; activity (Tm shift, normalised), % at 9.99 µM; hit rate 1.5% among 340,000;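 active = mean Tm shift, scaled 0 neutral to 100 positive control, at about 1.3% or above, every replicate too, limit read from the data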
Target sequence (Q9HCT0 whole entry, looked up): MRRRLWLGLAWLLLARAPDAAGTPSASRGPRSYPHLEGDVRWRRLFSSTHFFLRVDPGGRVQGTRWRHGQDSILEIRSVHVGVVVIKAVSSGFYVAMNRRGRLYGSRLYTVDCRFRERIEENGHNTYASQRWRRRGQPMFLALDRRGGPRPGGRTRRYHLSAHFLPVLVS
SIRT5 inh: SIRT5 desuccinylase inhibitors, primary screen, biochemical, fluorescence imaging, single point, set 5 | hit rate 1.1% among 330,000 | inhibition, % at 15 µM | Purified SirT5, succinyl-peptide AMC, trypsin-coupled fluorescence | NAD-dependent protein deacylase sirtuin-5, mitochondrial (Homo sapiens), Q9NXA8; in the data active = inhibition above about 15%
Target sequence (Q9NXA8 whole entry, looked up): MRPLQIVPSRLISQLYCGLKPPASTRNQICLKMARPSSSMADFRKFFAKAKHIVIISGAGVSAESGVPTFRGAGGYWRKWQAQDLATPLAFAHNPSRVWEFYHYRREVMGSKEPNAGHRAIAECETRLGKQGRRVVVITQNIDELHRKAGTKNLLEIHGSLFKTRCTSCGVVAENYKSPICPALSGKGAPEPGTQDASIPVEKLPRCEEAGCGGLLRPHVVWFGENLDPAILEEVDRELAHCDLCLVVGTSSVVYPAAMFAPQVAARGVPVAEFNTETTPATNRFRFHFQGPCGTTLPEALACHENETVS
* marks the source's active call; other numbers are inactive results; x = not tested or not shown; ! = a repeat was not active.

SMILES | CASP6 VEID inh | ERAP1 HTS inh | FGF22 binding | SIRT5 inh
O=C(c1cccc(F)c1)N1CCCC(C(=O)N2CCCCCC2)C1 (stereo not given) | 0 | -6 | 0 | 27*
O=C1CN(S(=O)(=O)Cc2ccccc2)C[C@H]2[C@@H](c3ccc(C#Cc4ccccc4)cc3)[C@H](CO)N12 | 3 | -3 | x | 16*
C/C=C/c1ccc([C@H]2[C@@H](CO)N(S(C)(=O)=O)[C@@H]2CN(CC)C(=O)CC)cc1 | x | x | 0 | -13
C[C@H]1CN([C@@H](C)CO)S(=O)(=O)c2ccc(C#CC(C)(C)O)cc2O[C@H]1CN(C)C(=O)CC1CC1 | -1 | 2 | 0 | -4
CC(C)C#Cc1cnc2c(c1)C(=O)N([C@@H](C)CO)C[C@@H](C)[C@H](CN(C)Cc1ccccn1)O2 | 2 | 1 | x | 21*
O=[N+]([O-])c1cccc(S(=O)(=O)Nc2nc3ccccc3nc2Nc2cccc(S(=O)(=O)N3CCCCC3)c2)c1 | 7 | 6 | 0 | 25*
COc1ccc(C(=O)NCC(=O)OCc2ccc(F)cc2)cc1 | 0 | -1 | 0 | 14
CCN(C(=O)COC(=O)c1ccccc1O)c1nc2ccccc2s1 | 3 | 2 | 43* | x
CCN1C(=O)C(CC(=O)Nc2ccc(OC)cc2)N(CCc2ccccc2)C1=S (stereo not given) | 2 | -2 | -1 | 1
Cc1ccc2cccc(OC(=O)/C=C\c3ccccc3)c2n1 | 2 | 0 | 42 | -3
O=C(N/N=C/c1ccnc2ccccc12)c1ccccc1O | 1 | 0 | 0 | -5
CCOC(=O)C1=C(COC(=O)c2ccc([N+](=O)[O-])s2)NC(=O)NC1C (stereo not given) | 89* | 0 | 0 | 0
CCOC(=O)CC(NS(=O)(=O)c1ccc2[nH]cc(C(=O)O)c(=O)c2c1)c1ccc(OCC)c(OC)c1 (stereo not given) | 54* | 2 | 0 | 4
CCN(C[C@H]1N[C@@](C)(C(=O)OC)[C@H]2C(=O)N(C)C(=O)[C@@H]12)C(=O)COC | 7 | -2 | 43* | x
CCN(C(=O)Cc1c(C(=O)O)n(C)c2ccccc12)c1ccc(F)cc1 | 6 | 4 | 43* | 2
C=C(C)CN(CC)C(=O)CC1C(=O)NCCN1Cc1c(F)cccc1Cl (stereo not given) | -1 | -4 | 43* | 0
Cn1c(SCc2ccccc2)nnc1-c1ccc(O)cc1 | -4 | -2 | 0 | -3
COc1ccc(CN(C)C[C@H]2Oc3ccc(NS(=O)(=O)c4ccccc4)cc3C(=O)N([C@H](C)CO)C[C@@H]2C)cc1 | 0 | 9 | 0 | 12
O=C(COc1ccccc1)Nc1ncn[nH]1 | -1 | x | 0 | 30*
CCCCOc1ccc(/C=C/C(=O)OCC(=O)N2CC(=O)Nc3ccccc32)cc1OCC | 5 | 1 | -1 | 17*
COCC(=O)Nc1ccc2c(c1)[C@H]1C[C@@H](CC(=O)NCc3ccccc3)O[C@H](CO)[C@H]1O2 | 1 | -4 | 0 | -3
CC(C)NC(=O)N(C)C[C@@H]1OCCCC[C@@H](C)Oc2ccc(NS(=O)(=O)c3ccc(F)cc3)cc2C(=O)N([C@@H](C)CO)C[C@@H]1C | 0 | 1 | 0 | -3
COc1ccc(CN(C)C[C@@H]2Oc3c(NC(=O)NC4CCCCC4)cccc3C(=O)N([C@@H](C)CO)C[C@@H]2C)cc1 | 4 | -16 | 0 | -1
CC(C)(C)c1ccc(OCCNC(=O)Cc2ccc(F)cc2)cc1 | -1 | -4 | 1.6* | 0
Cc1ccc(C(=O)NCc2ccco2)cc1S(=O)(=O)N1CCCCC1 | 7 | -2 | 0 | 2
SMILES | CASP6 VEID inh | ERAP1 HTS inh | FGF22 binding | SIRT5 inh
CC(C)Oc1ccc(C(=O)Nc2ccc(C(F)(F)F)n(C)c2=O)cc1 | -1 | -4 | 44* | 0
CCN1CCN(CCCN(Cc2ccco2)C(=S)Nc2ccc(Cl)cc2)CC1 | -15 | 4 | 42 | -6
COc1ccc(/C=C/CN2CCN(CC(C)C)C(CCO)C2)cc1 (stereo not given) | -1 | -3 | 44* | 3
O=C(O)CCCC(=O)N1CCc2cc(S(=O)(=O)N3CCc4ccccc43)ccc21 | 0 | 6 | -1 | 28*
CCC(=O)N(C)C[C@H]1[C@@H](c2ccc(-c3ccccc3F)cc2)[C@@H](CO)N1C(C)=O | 1 | -2 | 0 | 4
C[C@@H]1CCCCO[C@@H](CN(C)C(=O)Nc2ccc3c(c2)OCO3)[C@H](C)CN([C@@H](C)CO)C(=O)c2cc(NC(=O)Nc3ccc4c(c3)OCO4)ccc2O1 | 0 | -1 | 0 | 6
CCOc1ccc(-n2c(=S)sc3c(=O)n(-c4ccc(F)cc4)c(SCC(=O)O)nc32)cc1 | 5 | 1 | x | 29*
O=C(O)c1cc(NS(=O)(=O)c2ccc3ccccc3c2)ccc1O | 7 | -14 | x | 4
C[C@@H]1CN([C@H](C)CO)C(=O)c2cc(C#CCN(C)C)cnc2O[C@H]1CN(C)C(=O)Nc1cccc(F)c1 | -68 | 1 | 0 | 4
Cc1cccc(/N=C/C2=C(O)CC(C)(C)CC2=O)n1 | 7 | -1 | 0 | 7
O=C(C[C@H]1CC[C@H]2[C@@H](COC[C@H](O)CN2S(=O)(=O)c2cccc(Cl)c2)O1)Nc1ccc(-c2ccccc2)cc1 | -1 | 0 | x | 12
CCCn1c(SCC(=O)Nc2cccc(C)n2)nc2c1c(=O)n(C)c(=O)n2C | 2 | 4 | 43* | -1
O=C(C1=NN[C@@H]2C(=O)N(c3cccc(F)c3)C(=O)[C@H]12)c1ccc2ccccc2n1 | 2 | 2 | 0 | 16*
C/C=C/c1ccc2c(c1)O[C@H](CN(C)Cc1ccccc1)[C@@H](C)CN([C@@H](C)CO)S2(=O)=O | 1 | 2 | 0 | 18*
Cc1ccc(/C=N/NC(=O)CNC(=O)COc2ccccc2)cc1 | -3 | -1 | 0 | 0
COC(=O)c1cc(NC(C)=O)ccc1N1CCOCC1 | 5 | -2 | 43* | 1
O=C(NNC(=O)c1ccc([N+](=O)[O-])cc1)c1ccc(NS(=O)(=O)c2cccs2)cc1 | 0 | -6 | 0 | 3
COc1ccc(CCNC(=O)c2cc(S(=O)(=O)N3CCCCC3)ccc2Cl)cc1 | -1 | 0 | 0 | -2
C[C@@H]1CN([C@@H](C)CO)C(=O)c2cc(C#C[C@@H](C)O)cnc2O[C@@H]1CN(C)C(=O)Nc1ccc(F)cc1 | 0 | 2 | 0 | -13
O=C(C[C@@H]1C=C[C@@H](NS(=O)(=O)c2ccc(F)cc2)[C@H](CO)O1)NC1CCCCC1 | 3 | 0 | 0 | 3
C[C@H]1CN([C@@H](C)CO)C(=O)c2cc(NC(=O)CCCCCC(=O)Nc3ccccc3N)ccc2O[C@@H]1CN(C)S(C)(=O)=O | -1 | 1 | 0 | x
C[C@@H]1CCCCO[C@@H](CN(C)C(=O)c2ccccc2)[C@@H](C)CN([C@@H](C)CO)C(=O)c2cc(NC(=O)Nc3ccccc3)ccc2O1 | -3 | 2 | -1 | x
COc1ccccc1N(Cc1cc(=O)[nH]c2ccccc12)C(=O)c1cccc([N+](=O)[O-])c1 | 0 | -4 | 43* | -3
O=S(=O)(c1ccc2ccccc2c1)N1CCOCC1 | -5 | 2 | 1 | 99*
C[C@@H]1CCCCO[C@H](CN(C)Cc2ccc(Cl)c(Cl)c2)[C@@H](C)CN([C@H](C)CO)C(=O)c2cc(N(C)C)ccc2O1 | 4 | 0 | 43*! | 3
Nc1ccc(C(=O)N/N=C/c2cn(Cc3ccc(F)cc3)c3ccccc23)cc1 | 73* | 2 | 0 | -1
